# From PubChem BioAssay AID602393 (Broad Institute, 2012)
# Out of some 350,000 compounds screened, about 7,000 (2%) were called active. The entries come from a sample that favours actives as a whole. A number with no mark means an inactive call. No stated cut-off is given here; in the data, active means activation above about 40%; inconclusive means no clear call, values can overlap the other calls; inactive means below that.
# Test: Bmi1 luciferase reporter increase in mESCs, primary screen, esBAF inhibitor project, mouse ES cells, Bmi1 luciferase knock-in, single point (AID 602393);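 further: 0% = median of the plate's neutral control wells and 100% = double that signal; a rise in the Bmi1 reporter signal indicates esBAF inhibition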
# Settings: 24 h, at 12.5 µM, active compounds read high, 100% = twice the neutral-well signal
row,Compound,reporter increase
1,COCC1CCCN(C(=O)c2ccc3oc(C(C)C)nc3c2)C1 (configuration not stated),21.9%
2,O=C(c1ccc(Cl)cc1)c1cnc(Nc2ccccc2)s1,70% (active)
3,CC(c1ccccn1)N(C)C(=O)c1ccc2nc(Cc3cccc(Cl)c3)oc2c1 (configuration not stated),73.4% (active)
4,C[C@@H](NC(=O)C[C@H]1C[C@H]2c3cc(NC(=O)Nc4ccccc4F)ccc3O[C@H]2[C@@H](CO)O1)c1ccccc1,2.95%
5,C[C@@H]1CN([C@H](C)CO)C(=O)c2cccc(NS(=O)(=O)c3ccc(F)cc3)c2O[C@@H]1CN(C)S(=O)(=O)c1ccc(Cl)cc1,0.559%
6,O=C(C[C@H]1C=C[C@H](NC(=O)Cc2ccccn2)[C@@H](CO)O1)NCCc1ccccc1,-5.91%
7,C[C@@H]1CN([C@@H](C)CO)S(=O)(=O)c2ccc(C#Cc3ccccc3F)cc2O[C@H]1CN(C)C(=O)c1ccc2c(c1)OCO2,0.756%
8,C[C@@H]1CCCCO[C@H](CN(C)S(=O)(=O)c2cn(C)cn2)[C@H](C)CN([C@H](C)CO)C(=O)c2cc(N(C)C)ccc2O1,-3.59%
9,O=C(Nc1nnc(C2CC2)s1)C1=NN(C2CCS(=O)(=O)C2)C(=O)CC1 (configuration not stated),4.96%
10,C[C@@H]1CN([C@@H](C)CO)C(=O)Cc2cc(NS(=O)(=O)c3ccc(Cl)cc3)ccc2O[C@H]1CN(C)CC1CCCCC1,3.84%
11,COc1cccc(C(=O)Nc2ccc3c(c2)C(=O)N(C)C[C@@H](OC)[C@@H](C)CN(C)[C@@H](C)CO3)c1,1.2%
12,C[C@@H]1CCCCO[C@H](CN(C)S(C)(=O)=O)[C@@H](C)CN([C@H](C)CO)C(=O)c2cc(NC(=O)Nc3ccc4c(c3)OCO4)ccc2O1,6.3%
13,COC(=O)c1sc(NC(=O)c2csc3c2CCCC3)nc1C,52.4% (active)
14,C[C@@H]1CN([C@H](C)CO)C(=O)c2cc(NS(=O)(=O)c3ccc(Cl)cc3)ccc2O[C@@H]1CN(C)CC1CCCCC1,5.96%
15,CC(=O)c1cccc(NC(=S)N2CCCC2)c1,3.72%
16,CCCOC(=O)c1[nH]c2c(c1C)C(=O)CC(c1cccs1)C2 (configuration not stated),-12.1%
17,C[C@H](CO)N1C[C@H](C)[C@@H](CN(C)C(=O)Nc2ccc3c(c2)OCO3)OCCCC[C@H](C)Oc2ccc(NS(=O)(=O)c3cn(C)cn3)cc2C1=O,-2.06%
18,CCCC(=O)Nc1ccc2c(c1)C(=O)N(C)C[C@@H](OC)[C@@H](C)CN(C(=O)CC)[C@H](C)CO2,-1.94%
19,COc1ccc2nc(SCC(=O)Nc3c(C)cc(C)cc3C)[nH]c2c1,-3.13%
20,O=C(C[C@@H]1CC[C@H]2[C@@H](COC[C@H](O)CN2C(=O)Nc2ccccc2)O1)NCc1ccccc1F,4.71%
21,Cc1noc(C)c1NC(=O)N[C@@H]1C=C[C@@H](CC(=O)Nc2ccccc2)O[C@H]1CO,1.58%
22,CCOc1ccc(-n2c(SCC(=O)Nc3ccc(OC)cc3)nc3sc4c(c3c2=O)CCN(C)C4)cc1,1.84%
23,COCCNC(=O)C[C@H]1CC[C@@H]2[C@@H](COc3ccc(NC(=O)C4CCOCC4)cc3C(=O)N2C)O1,0.774%
24,O=C(c1cc(COc2cccc(C(F)(F)F)c2)on1)N1CCSCC1,-2.92%
25,O=C(C[C@H]1CC[C@H]2[C@@H](COC[C@@H](O)CN2CCC(F)(F)F)O1)NCc1ccc2c(c1)OCO2,-0.0255%
26,C[C@H]1CCCCO[C@H](CN(C)C(=O)Nc2ccc3c(c2)OCO3)[C@@H](C)CN([C@@H](C)CO)C(=O)c2cc(NC(=O)Nc3ccccc3)ccc2O1,10.9%

row,Compound,reporter increase
1,CN1c2ccc(Br)cc2[C@H]2[C@H](CCN2S(=O)(=O)c2ccccc2)[C@@H]1CO,1.11%
2,CN1CCN(C(=O)C[C@H]2C[C@@H]3c4cc(NC(=O)NC5CCCC5)ccc4O[C@@H]3[C@@H](CO)O2)CC1,-0.346%
3,CO[C@H]1CN(C)C(=O)c2ccc(NC(=O)C3CCCC3)cc2OC[C@@H](C)NC[C@@H]1C,0.309%
4,O=C(Nc1ccc(Cl)cc1)c1csc([C@@H]2O[C@H](CO)[C@H](O)[C@H](O)[C@H]2O)n1,-3.58%
5,Cc1cccc(N2O[C@H]3C=CC2CCCC3)n1,56.9% (active)
6,CCn1c(SCC(=O)N(C)C2CCS(=O)(=O)C2)nnc1-c1cccs1 (configuration not stated),-1.83%
7,COc1ccc(CNC(=O)[C@H](Cc2c[nH]c3ccccc23)NC(C)=O)cc1OC,3.18%
8,COc1ccc(CNC(=O)c2ccc(Br)s2)cc1OC,-1.1%
9,O=C(Nc1ccccc1)c1ccccc1Br,22.5%
10,Cc1ccc(C)c(N2CCN(C(=O)CCc3nc4ccccc4[nH]3)CC2)c1,10.7%
11,O=C(Nc1nnc(-c2ccc(Cl)cc2)o1)c1ccccc1Br,17.7%
12,O=C(C[C@@H]1C[C@H]2c3cc(NC(=O)NC4CCCC4)ccc3O[C@H]2[C@H](CO)O1)NCc1cc(F)ccc1F,5.15%
13,C[C@@H]1CN([C@@H](C)CO)S(=O)(=O)c2ccc(C#CC3CCCC3)cc2O[C@H]1CN(C)S(C)(=O)=O,20.1%
14,CCCNC(=O)N(C)C[C@H]1Oc2ncc(-c3ccc(F)cc3)cc2C(=O)N([C@H](C)CO)C[C@H]1C,1.97%
15,CCOC(=O)c1[nH]c(C)c(C(=O)OCC(=O)N2c3ccccc3CC2C)c1C (configuration not stated),-0.495%
16,COc1ccccc1NC(=O)N(C)C[C@@H]1Oc2ncc(Br)cc2C(=O)N([C@@H](C)CO)C[C@@H]1C,-5.49%
17,CC=Cc1ccc2n(c1=O)C[C@@H]1[C@@H](CO)[C@H](C(=O)NCc3cccc(OC)c3)N[C@H]21 (mixture of isomers),0.983%
18,CO[C@@H](CN(C)S(=O)(=O)c1cccc(Cl)c1)[C@H](C)CN([C@H](C)CO)S(=O)(=O)c1cccc(Cl)c1,6.95%
19,O=C(COC(=O)c1ccc(O)cc1O)c1ccc2c(c1)OCCO2,90.2% (active)
20,C[C@H](CO)N1C[C@H](C)[C@H](CN(C)S(=O)(=O)c2ccccc2)Oc2ccc(NC(=O)Cn3cnnn3)cc2C1=O,2.23%
21,C[C@H](CO)N1C[C@H](C)[C@H](CN(C)S(=O)(=O)c2cn(C)cn2)Oc2c(NC(=O)C3CCOCC3)cccc2C1=O,-1.13%
22,CN(c1ccccc1)S(=O)(=O)c1cccc(NC(=O)Cc2ccc(Cl)cc2)c1,-11.6%
23,Cc1ccc2nc(Nc3ccccc3)cc(C)c2c1,48.3% (active)
24,CCCC(=O)N1c2ccc(-c3csc(N)n3)cc2CC1C (configuration not stated),41.3% (active)
25,CCCC(=O)Nc1ccc2c(c1)C(=O)N(C)[C@@H]1CC[C@H](CC(=O)NCCN3CCCCC3)O[C@@H]1CO2,0.938%
26,COc1ccc(Nc2cc(=O)oc3ccccc23)cc1,3.87%

row,Compound,reporter increase
1,O=C(CC1CC1)N1CC[C@@H]2[C@@H](CO)Nc3ccc(-c4ccccc4)cc3[C@@H]21,-5.1%
2,O=C(OCC(=O)c1c[nH]c2ccccc12)c1cccc(O)c1,96.8% (active)
3,CN(C)C(=O)C[C@H]1CC[C@@H](NC(=O)Nc2cccc(F)c2)[C@H](CO)O1,-0.909%
4,COC(=O)/C=C/C(=O)NCc1ccco1,8.72%
5,COc1ccc(NC2=CC(=S)NC(C)(C)C2)cc1,1.51%
6,Cc1ccc(-c2nc3ccc(Br)cn3c2Cc2ccccc2C(F)(F)F)cc1,58.8% (active)
7,COc1ccccc1-c1cnc2c(c1)C(=O)N([C@H](C)CO)C[C@H](C)[C@H](CN(C)Cc1cccnc1)O2,-8.49%
8,CCc1ccccc1NC(=O)c1cc(-c2ccc3c(c2)OCO3)on1,43.8% (active)
9,CN1CCN(C(=O)C[C@@H]2CC[C@@H]3[C@H](COC[C@H](O)CN3CC3CCOCC3)O2)CC1,3.66%
10,Cc1ccc(C(=O)Nc2ccc3c(c2)OCO3)cc1S(=O)(=O)N1CCCCC1,57% (active)
11,Cc1cccc(CSc2nnc(C)c(=O)n2N)c1,-7.26%
12,CC(=O)c1c(C)[nH]c(C(=O)COC(=O)c2cccs2)c1C,48.6% (active)
13,Cc1cc(NC(=O)COc2ccccc2C#N)no1,70% (active)
14,O=C([C@@H]1[C@@H](CO)[C@@H]2Cn3c(ccc(C4=CCCC4)c3=O)[C@H]1N2C(=O)c1ccncc1)N1CCCCC1,-2.02%
15,O=C(C[C@@H]1C=C[C@@H](NC(=O)c2ccc3c(c2)OCO3)[C@H](CO)O1)NC1Cc2ccccc2C1,4.12%
16,CNC[C@H]1Oc2ccc(NS(=O)(=O)c3ccccc3)cc2CC(=O)N([C@H](C)CO)C[C@@H]1C,-1.73%
17,CCOc1ccc2cc(C#N)c(SCC(=O)OC)nc2c1,66.4% (active)
18,CN1C[C@H]2[C@@H](c3ccccc31)[C@@H](CO)N2C(=O)Nc1ccccc1,3.76%
19,C[C@@H]1CN([C@H](C)CO)C(=O)c2c(c3ccccc3n2C)-c2ccccc2CO[C@@H]1CN(C)C(=O)Nc1ccccc1,2.44%
20,C(=N\Nc1ccc2ccccc2n1)/c1ccc2c(c1)OCO2,-72.8%
21,CC(C)NC(=O)N(C)C[C@@H]1Oc2cc(C#C[C@H](C)O)ccc2S(=O)(=O)N([C@@H](C)CO)C[C@H]1C,0.093%
22,C[C@@H]1CN([C@H](C)CO)C(=O)c2cc(C#CC3(O)CCCC3)cnc2O[C@H]1CN(C)Cc1ccncc1,-2.58%
23,C[C@H](CO)N1C[C@H](C)[C@H](CN(C)S(=O)(=O)c2ccccc2)Oc2cc(Br)ccc2S1(=O)=O,3.8%
24,C[C@H]1CN([C@@H](C)CO)C(=O)CCCn2nncc2CO[C@H]1CN(C)Cc1ccc2c(c1)OCO2,0.657%
25,O=C(Nc1ccc(Oc2ccccc2)cc1)c1ccco1,45.8% (active)
